A short description of assay [1]: binders of probe aFSTL3 on microarray, primary screen, stem cell growth factor project, biochemical, small-molecule microarray, fluorescence 635/667 (AID 1064).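 Also: measures binding of the biotinylated anti-FSTL3 antibody to printed compounds.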 Particulars: higher = more signal.
The nature of assay [2]: binders from COS7 lysate, DM2A8 probe, primary screen, torsin A project, cell lysate, small-molecule microarray, fluorescence 635/667 (AID 1065). Particulars: higher = more signal, COS7 lysate expressing mutant human TOR1A.
Assay [3] in a line: binders of probe aFGF2 on microarray, primary screen, stem cell growth factor project, biochemical, small-molecule microarray, fluorescence 635/667 (AID 1067).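 Also: measures binding of biotinylated aFGF2 protein to printed compounds on slides; z-score merges feature fluorescence and signal-to-noise across triplicate slides.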 Particulars: higher = more signal.
The nature of assay [4]: binders of probe aFGF10 on microarray, primary screen, stem cell growth factor project, biochemical, small-molecule microarray, fluorescence 635/667 (AID 1071).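 Also: score merges 667 nm spot intensity and signal to noise from triplicate slides.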 Particulars: higher = more signal.
For assay [5], the target named is Neurogenic locus notch homolog protein 2 (Homo sapiens) (UniProt Q04721). The experiment in a line: Notch2 binders on small-molecule microarrays, primary screen, biochemical, small-molecule microarray, 635 nm fluorescence, stem cell growth factors (AID 1073). Particulars: Notch2 binding, higher = more signal.
Neurogenic locus notch homolog protein 2 (Homo sapiens), sequence (Q04721 whole entry, looked up, canonical isoform): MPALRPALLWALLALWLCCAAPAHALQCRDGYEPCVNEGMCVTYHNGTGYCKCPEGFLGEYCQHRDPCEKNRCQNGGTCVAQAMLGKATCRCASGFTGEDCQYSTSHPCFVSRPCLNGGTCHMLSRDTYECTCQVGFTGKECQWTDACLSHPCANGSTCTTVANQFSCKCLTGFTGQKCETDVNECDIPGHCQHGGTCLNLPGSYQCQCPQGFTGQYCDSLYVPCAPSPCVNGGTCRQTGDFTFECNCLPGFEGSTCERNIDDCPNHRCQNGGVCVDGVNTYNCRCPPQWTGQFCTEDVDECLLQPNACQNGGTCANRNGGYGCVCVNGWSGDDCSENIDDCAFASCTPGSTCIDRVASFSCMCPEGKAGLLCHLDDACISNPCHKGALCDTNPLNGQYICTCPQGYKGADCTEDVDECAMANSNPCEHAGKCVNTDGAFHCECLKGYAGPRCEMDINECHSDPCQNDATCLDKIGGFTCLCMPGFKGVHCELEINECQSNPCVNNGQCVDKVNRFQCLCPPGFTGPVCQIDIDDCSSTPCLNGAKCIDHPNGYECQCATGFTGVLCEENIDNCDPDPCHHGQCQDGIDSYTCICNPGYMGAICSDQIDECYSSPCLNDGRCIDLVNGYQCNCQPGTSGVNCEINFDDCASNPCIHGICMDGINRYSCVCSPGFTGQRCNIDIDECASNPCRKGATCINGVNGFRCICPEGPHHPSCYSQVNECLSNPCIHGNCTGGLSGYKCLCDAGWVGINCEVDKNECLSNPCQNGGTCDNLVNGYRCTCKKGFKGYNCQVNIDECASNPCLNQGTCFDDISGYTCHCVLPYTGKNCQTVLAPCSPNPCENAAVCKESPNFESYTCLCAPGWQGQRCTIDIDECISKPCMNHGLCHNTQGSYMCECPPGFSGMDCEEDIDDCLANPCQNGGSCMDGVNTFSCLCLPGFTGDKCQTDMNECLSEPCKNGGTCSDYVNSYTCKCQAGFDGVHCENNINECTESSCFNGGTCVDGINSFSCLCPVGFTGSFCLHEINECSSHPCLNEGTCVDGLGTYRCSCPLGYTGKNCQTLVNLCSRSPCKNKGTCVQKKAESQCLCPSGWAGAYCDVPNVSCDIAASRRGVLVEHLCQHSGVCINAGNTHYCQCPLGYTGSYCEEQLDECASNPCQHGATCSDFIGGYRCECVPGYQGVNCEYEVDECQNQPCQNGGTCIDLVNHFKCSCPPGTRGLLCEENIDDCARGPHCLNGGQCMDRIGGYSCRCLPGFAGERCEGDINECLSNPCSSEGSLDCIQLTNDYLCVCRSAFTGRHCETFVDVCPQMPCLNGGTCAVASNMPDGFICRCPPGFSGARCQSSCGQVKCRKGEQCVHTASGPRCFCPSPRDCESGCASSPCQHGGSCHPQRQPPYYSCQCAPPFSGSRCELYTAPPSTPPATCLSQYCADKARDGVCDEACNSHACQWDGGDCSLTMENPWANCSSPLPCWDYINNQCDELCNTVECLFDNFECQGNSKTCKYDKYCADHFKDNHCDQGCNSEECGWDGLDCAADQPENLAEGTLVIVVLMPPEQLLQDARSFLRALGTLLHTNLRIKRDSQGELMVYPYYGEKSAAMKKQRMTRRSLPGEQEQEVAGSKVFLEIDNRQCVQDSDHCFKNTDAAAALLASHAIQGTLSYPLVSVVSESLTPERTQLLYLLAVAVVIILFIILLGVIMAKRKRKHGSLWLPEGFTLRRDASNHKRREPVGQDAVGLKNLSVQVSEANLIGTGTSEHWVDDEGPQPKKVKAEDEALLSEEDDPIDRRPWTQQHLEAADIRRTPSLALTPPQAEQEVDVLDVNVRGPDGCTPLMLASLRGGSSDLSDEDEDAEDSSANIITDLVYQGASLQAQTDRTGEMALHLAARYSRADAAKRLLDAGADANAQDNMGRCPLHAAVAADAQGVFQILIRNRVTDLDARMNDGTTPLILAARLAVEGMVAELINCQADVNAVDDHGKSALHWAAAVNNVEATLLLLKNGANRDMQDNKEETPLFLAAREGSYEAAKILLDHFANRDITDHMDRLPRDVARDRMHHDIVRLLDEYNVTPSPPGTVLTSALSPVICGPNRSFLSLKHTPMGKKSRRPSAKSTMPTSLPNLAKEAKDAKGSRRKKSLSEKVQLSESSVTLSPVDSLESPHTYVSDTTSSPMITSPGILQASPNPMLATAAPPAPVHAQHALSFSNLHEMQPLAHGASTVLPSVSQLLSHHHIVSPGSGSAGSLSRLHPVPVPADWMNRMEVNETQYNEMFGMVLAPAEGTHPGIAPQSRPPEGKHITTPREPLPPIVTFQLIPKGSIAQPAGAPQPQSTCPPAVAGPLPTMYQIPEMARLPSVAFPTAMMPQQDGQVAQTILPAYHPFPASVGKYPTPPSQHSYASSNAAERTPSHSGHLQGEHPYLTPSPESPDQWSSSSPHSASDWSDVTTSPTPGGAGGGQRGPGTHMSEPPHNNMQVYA
Assay [6] addresses Pro-neuregulin-1, membrane-bound isoform (Homo sapiens) (UniProt Q02297). The assay is described as follows: NRG1 binders on small-molecule microarrays, primary screen, psychiatric disease protein project, biochemical, small-molecule microarray, fluorescence 635/667 (AID 1075).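 Also: score combines 667 nm spot fluorescence with signal to noise.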 Particulars: NRG1 binding, 635 nm fluorescence, higher = more signal.
Assay [7] concerns Neuregulin-1 EGF-like domain. The experiment in a line: binders of neuregulin-1 EGF-like domain, primary screen, biochemical, small-molecule microarray, 635 nm fluorescence (AID 1081).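 Also: binding of the protein to compounds printed on small-molecule microarray slides.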 Particulars: small-molecule microarray binding, higher = more signal.
Assay [8] in a line: FRG1 promoter luciferase signal modulators, primary screen, FRG1 inhibition for FSHD, cell-based, C2C12 myotubes, firefly/Renilla luciferase, luminescence (AID 1084). Particulars: higher = more signal, called active from +8 up or from −8 down.
Assay [9] in a line: binders of probe aFST on microarray, primary screen, stem cell growth factor project, biochemical, small-molecule microarray, fluorescence 635/667 (AID 1086).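 Also: score merges 667 nm fluorescence with signal-to-noise of each printed compound spot.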 Particulars: higher = more signal.
Assay [10] can be described thus: binders of probe aHhip on microarray, primary screen, stem cell growth factor project, biochemical, small-molecule microarray, fluorescence 635/667 (AID 1087).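 Also: score merges spot fluorescence at 667nm with spot signal to noise ratio.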 Particulars: higher = more signal.
The subject of assay [11] is PRMT1 (protein arginine N-methyltransferase 1). The assay is described as follows: PRMT1 binders on small-molecule microarrays, primary screen, biochemical, small-molecule microarray, 635 nm fluorescence (AID 1088).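 Also: binding of Prmt1 protein to compounds spotted on small-molecule microarray slides.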 Particulars: small-molecule microarray binding, higher = more signal.
Assay [12] can be described thus: yeast growth modulation, basal conditions, primary screen, YJM789 clinical isolate, OD600, 24 h (AID 1089).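 Also: growth of clinical yeast isolate S. cerevisiae YJM 789 seeded 1000 cells per well; test concentration not given here.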 Particulars: S. cerevisiae YJM789 growth, higher = more signal, called active from +8 up or from −8 down.
Assay [13] is described as follows: fission yeast growth modulation, primary screen, strain 972, OD600, 24 h, no modulator (AID 1090).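 Also: basal condition with compound alone and no growth modifier present; test concentration not given here.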 Particulars: S. pombe 972 growth, higher = more signal, called active from +8 up or from −8 down.
The nature of assay [14]: S. cerevisiae growth modulation with rapamycin, primary screen, strain BY4716, OD600, 96 h (AID 1091). Also: test concentration not given here. Particulars: higher = more signal, called active from +8 up or from −8 down.
In assay [15] the target is Torsin-1A-interacting protein 2 (Homo sapiens) (UniProt Q8NFQ8). The assay is described as follows: LULL1 binders on small-molecule microarray, primary screen, cell lysate, human LULL1 lysate, 635/667 nm fluorescence (AID 1092).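 Also: probe is lysate of COS7 cells overexpressing human LULL1; score merges per-feature 667 nm fluorescence with signal-to-noise.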 Particulars: hLULL1 lysate binding, 635 nm fluorescence, higher = more signal.
A short description of assay [16]: E. coli growth modulation, two-sided OD650, primary screen, E. coli filamentation project, strain DRC41, 24 h (AID 1093).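 Also: MC1000 strain lacking acrAB efflux and sulA so SOS filamentation is blocked; test concentration not given here.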 Particulars: OD650, 24 h, higher = more signal, called active from +8 up or from −8 down.
Assay [17] in a line: small-molecule microarray binders of probe aLefty2, primary screen, biochemical, biotinylated probe, 635/667 nm fluorescence (AID 1094).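 Also: score merges spot fluorescence near 667 nm with spot signal-to-noise ratio.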 Particulars: higher = more signal.
For assay [18], the system named is Noggin (protein binding on small-molecule microarray). The assay is described as follows: Noggin binders on small-molecule microarray, primary screen, biochemical, 635/667 nm fluorescence (AID 1095).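 Also: score merges 667 nm feature fluorescence with signal to noise over triplicate slides.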 Particulars: 635 nm fluorescence, higher = more signal.
The target of assay [19] is Neurogenic locus notch homolog protein 3 (Homo sapiens) (UniProt Q9UM47). The experiment in a line: NOTCH3 binders on small-molecule microarray, primary screen, biochemical, 635/667 nm fluorescence (AID 1096). Particulars: NOTCH3 binding, 635 nm fluorescence, higher = more signal.
Neurogenic locus notch homolog protein 3 (Homo sapiens), sequence (Q9UM47 whole entry, looked up): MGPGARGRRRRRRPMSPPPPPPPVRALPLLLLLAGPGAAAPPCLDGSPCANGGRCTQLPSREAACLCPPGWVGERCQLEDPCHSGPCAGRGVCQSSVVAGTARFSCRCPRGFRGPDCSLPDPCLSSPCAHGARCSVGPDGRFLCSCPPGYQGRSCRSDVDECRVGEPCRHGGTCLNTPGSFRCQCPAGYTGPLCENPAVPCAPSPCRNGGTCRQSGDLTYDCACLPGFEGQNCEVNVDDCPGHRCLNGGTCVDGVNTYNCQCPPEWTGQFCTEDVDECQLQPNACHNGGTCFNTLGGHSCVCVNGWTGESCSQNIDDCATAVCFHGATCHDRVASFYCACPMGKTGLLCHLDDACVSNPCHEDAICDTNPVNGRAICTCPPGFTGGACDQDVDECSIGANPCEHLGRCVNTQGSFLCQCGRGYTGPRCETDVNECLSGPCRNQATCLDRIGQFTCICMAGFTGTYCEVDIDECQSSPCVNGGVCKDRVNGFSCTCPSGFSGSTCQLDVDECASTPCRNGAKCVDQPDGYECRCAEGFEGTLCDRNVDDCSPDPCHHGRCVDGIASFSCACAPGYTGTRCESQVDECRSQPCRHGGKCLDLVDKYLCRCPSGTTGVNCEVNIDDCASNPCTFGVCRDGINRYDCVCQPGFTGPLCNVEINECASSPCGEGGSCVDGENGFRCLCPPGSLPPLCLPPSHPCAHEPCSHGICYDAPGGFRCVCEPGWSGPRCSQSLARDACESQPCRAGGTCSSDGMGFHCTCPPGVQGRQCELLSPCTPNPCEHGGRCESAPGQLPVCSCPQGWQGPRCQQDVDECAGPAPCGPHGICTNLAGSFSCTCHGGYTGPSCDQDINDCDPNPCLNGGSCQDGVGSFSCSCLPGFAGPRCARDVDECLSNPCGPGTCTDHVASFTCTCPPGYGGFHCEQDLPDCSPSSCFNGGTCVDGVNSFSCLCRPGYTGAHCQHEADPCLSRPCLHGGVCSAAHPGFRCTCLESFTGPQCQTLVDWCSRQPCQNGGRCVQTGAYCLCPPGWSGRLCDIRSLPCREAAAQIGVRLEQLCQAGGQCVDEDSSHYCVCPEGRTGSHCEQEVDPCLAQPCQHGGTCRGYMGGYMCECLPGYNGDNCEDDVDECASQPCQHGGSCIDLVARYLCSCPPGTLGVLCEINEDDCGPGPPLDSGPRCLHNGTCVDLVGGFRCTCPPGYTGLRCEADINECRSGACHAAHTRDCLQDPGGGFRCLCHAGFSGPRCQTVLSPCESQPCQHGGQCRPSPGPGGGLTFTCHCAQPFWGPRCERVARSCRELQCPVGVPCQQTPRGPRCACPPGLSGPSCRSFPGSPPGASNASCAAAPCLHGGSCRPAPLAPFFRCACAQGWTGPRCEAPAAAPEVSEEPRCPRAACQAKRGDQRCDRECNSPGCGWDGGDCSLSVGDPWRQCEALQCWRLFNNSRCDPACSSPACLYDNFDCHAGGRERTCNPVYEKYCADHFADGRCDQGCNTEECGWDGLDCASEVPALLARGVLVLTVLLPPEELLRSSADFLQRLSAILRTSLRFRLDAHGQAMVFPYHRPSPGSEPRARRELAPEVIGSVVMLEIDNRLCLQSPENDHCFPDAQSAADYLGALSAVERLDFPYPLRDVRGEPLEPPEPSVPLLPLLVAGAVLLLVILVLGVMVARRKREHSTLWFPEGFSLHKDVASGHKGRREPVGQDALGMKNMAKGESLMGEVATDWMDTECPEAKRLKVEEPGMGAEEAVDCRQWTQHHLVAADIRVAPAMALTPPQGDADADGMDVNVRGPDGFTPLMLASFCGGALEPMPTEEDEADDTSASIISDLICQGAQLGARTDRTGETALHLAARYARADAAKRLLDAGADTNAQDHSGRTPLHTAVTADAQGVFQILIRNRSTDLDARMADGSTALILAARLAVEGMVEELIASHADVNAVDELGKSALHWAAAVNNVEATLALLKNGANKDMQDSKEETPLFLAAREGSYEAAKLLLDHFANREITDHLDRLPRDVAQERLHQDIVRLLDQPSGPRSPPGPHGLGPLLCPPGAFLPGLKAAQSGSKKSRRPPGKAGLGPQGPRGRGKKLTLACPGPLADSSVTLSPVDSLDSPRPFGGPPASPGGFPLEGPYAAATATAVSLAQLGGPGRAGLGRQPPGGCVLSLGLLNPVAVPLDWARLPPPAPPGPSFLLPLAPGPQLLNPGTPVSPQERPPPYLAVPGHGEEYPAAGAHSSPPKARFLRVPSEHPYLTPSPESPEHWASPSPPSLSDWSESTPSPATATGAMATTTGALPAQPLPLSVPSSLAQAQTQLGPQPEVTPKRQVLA
The nature of assay [20]: small-molecule microarray binders of probe aEGFR, primary screen, biochemical, biotinylated probe, 635/667 nm fluorescence (AID 1097).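 Also: probe is a biotinylated anti-EGFR antibody binding compounds printed on slides; score combines fluorescence near 667 nm and signal to noise of each spot.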 Particulars: higher = more signal.

The source made the active and inactive calls.

For the compound `COC(=O)[C@@H]1CC[C@H](C)[C@@H](c2ccc(C)cc2)N1C(=O)c1ccc(C=NO[C@@H](C)c2cc(-c3c(C)cc(C)cc3C)no2)cc1`, the composite z-score is -0.4 in assay [1]; 0.58 in [2]; -0.166 in assay [3]; 0.219 in assay [4]; 0.239 in assay [5]; 0.0688 in assay [6]. The composite z-score in assay [7] is 0.38; in [9] it was 0.188; in [10] it was -0.0237; in assay [11], 1.05; in assay [15], 0.919; in assay [17], -0.0727. In addition, the composite z-score in [18] was 0.3; in assay [19], 0.35; in assay [20], -0.165. Also, the z-score in assay [8] was -1.21 (inactive); in [12], -0.0984 (inactive); in assay [13] it was 0.358 (inactive); in assay [14], 0.612 (inactive); in [16], 0.328 (inactive).

With `O=C1[C@H]2[C@H]3[C@H](O)[C@H](O)CC(=NOC[C@@H](O)COCc4ccco4)[C@@H]3CC[C@H]2C(=O)N1c1cccc(Oc2ccccc2)c1`, the composite z-score is -0.424 in [1]; -0.78 in assay [2]; -0.172 in assay [3]; -0.177 in assay [4]; -1.08 in assay [5]; -0.628 in assay [6]. Besides, the composite z-score in assay [7] was -0.554; in assay [9] it was -0.465; in assay [10] it was -0.179; in [11] it was -0.76; in [15] it was -0.75; in [17] it was 0.0474. For the same compound, the composite z-score in assay [18] is 0.0054; in [19], -0.487; in assay [20], -0.156. For the same compound, the z-score is -0.0105 (inactive) in assay [8]; 0.321 (inactive) in assay [12]; -0.512 (inactive) in [13]; -0.86 (inactive) in [14]; 0.0129 (inactive) in assay [16].

`CC(=O)OC[C@H]1O[C@@H](ON=C(C)CCN2CCCCc3nc(C)c(C)cc32)[C@H](OC(C)=O)[C@@H](OC(C)=O)[C@@H]1OC(C)=O`: the composite z-score in assay [1] is -0.587; in [2], 0.515; in assay [3] it was -0.0801; in assay [4], 0.751; in assay [5] it was 1; in assay [6] it was 0.853. Further, the composite z-score in assay [7] is 1.16; in [9], 0.551; in [10], 0.0881; in assay [11], 1.53; in [15], 1.07; in assay [17], -0.0179. Moreover, the composite z-score in [18] was 0.708; in assay [19], 0.927; in [20], 0.145. The z-score in assay [8] is 0.694 (inactive); in assay [12] it was -0.61 (inactive); in assay [13], -0.149 (inactive); in [14], -0.175 (inactive); in [16] it was -0.871 (inactive).

On to `O=C(NCCC[N+]1=CC=NC1c1ccccc1)N1CCCc2nc(-c3ccc(Br)cc3)ccc21` (stereo not given), for which the composite z-score in assay [1] is -0.265; in assay [2] it was -0.14; in assay [3], -0.107; in assay [4] it was 0.345; in [5], 0.576; in [6] it was 1.21. Also, the composite z-score in [7] was 0.97; in assay [9] it was 0.944; in assay [10] it was 0.0373; in [11], -0.476; in [15], 0.0594; in assay [17] it was -0.0616. For the same compound, the values for the composite z-score in [18], in [19] and in assay [20] were 0.232, -0.378 and -0.0183, respectively. In addition, the z-score in assay [8] is 0.88 (inactive); in assay [12], -0.435 (inactive); in [13] it was -1.69 (inactive); in [14], 0.763 (inactive); in [16], 2.39 (inactive).

Take `CC(C)[C@@H](OCc1ccccc1)[C@H](C)CON=C1[C@H]2CCn3c(=O)n(-c4ccccc4)c(=O)n3[C@H]2[C@H](O)[C@@H]2O[C@H]12`: the composite z-score is -0.375 in assay [1]; 0.616 in [2]; 0.0362 in [3]; 0.84 in assay [4]; 0.541 in [5]; 0.246 in assay [6]. The composite z-score is 0.218 in assay [7]; 0.369 in [9]; -0.126 in assay [10]; 0.462 in [11]; 1.56 in [15]; -0.0063 in assay [17]. Moreover, the composite z-score in assay [18] was 0.439; in [19] it was 0.597; in assay [20] it was -0.067. Moreover, the z-score is -0.157 (inactive) in assay [8]; -1.48 (inactive) in [12]; -7.06 (inactive) in assay [13]; -0.882 (inactive) in [14]; 0.222 (inactive) in assay [16].

For the origin of these results see PubChem BioAssay.
